BAZ2B block: inhibitors of human BAZ2B bromodomain; Q9UIF8; AlphaScreen BAZ2B-H3K14Ac peptide displacement; Potency, µM (doses to about 114 µM), actives largely listed as inhibitors; 360,000 compounds, 4.4% hits; AID 504333; note: nearly all actives have a fitted effect of over 60% in size
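BAZ2B (50 nM) with biotin-H3(5-23)K14Ac peptide (50 nM) in PBS pH 7.4, 0.01% Tween-20, preformed 30 min, then compound 30 min at room temperature; top concentration 110uM. AlphaScreen streptavidin donor/nickel chelate acceptor beads (10 ug/mL final), 20 min dark, signal read.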
G9a block: G9a (human) methyltransferase inhibition; 350,000 compounds, 8.8% hits; AID 504332; Q96KQ7; G9a H3K9 monomethylation, AlphaScreen, 2 h; Potency, µM (highest dose often 102 µM), hits mostly inhibitors; note: nearly all actives have a fitted effect of over 75% in size
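Readings reflect AlphaScreen signal from monomethyl-H3K9 antibody detection. HMT at 20 nM; substrate b-H3K9 500 nM; cofactor SAM 20 uM; 2 h RT reaction; compounds tested as titrations in qHTS with 15 min preincubation.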
HP1b binding inh: inhibitors of HP1-beta chromodomain binding to methylated histone tails. P83916. AlphaScreen HP1-beta / biotin-H3K9me3 peptide binding. Potency, µM (top dose mostly 114 µM), hits mostly inhibitors. 390,000 compounds, 0.56% hits. AID 540317; note: nearly all actives have a fitted effect of over 70% in size
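AlphaScreen: HP1-beta (50 nM) preformed 30 min with biotin-H3(1-18)K9me3 peptide (50 nM) in PBS pH 7.4, 0.01% Tween-20. Compound added for 30 min at RT, then streptavidin donor/nickel chelate acceptor beads (10 ug/mL) for 30 min.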
TDP1 inh: inhibitors of human tyrosyl-DNA phosphodiesterase TDP1; AID 485290; recombinant TDP1, AlphaScreen DNA substrate cleavage; Q9NUW8; Potency, µM (highest dose often 130 µM), most hits filed as inhibitors; 350,000 compounds, 0.28% hits; note: nearly all actives have a fitted effect of over 40% in size
Target sequence (Q9NUW8 whole entry, looked up): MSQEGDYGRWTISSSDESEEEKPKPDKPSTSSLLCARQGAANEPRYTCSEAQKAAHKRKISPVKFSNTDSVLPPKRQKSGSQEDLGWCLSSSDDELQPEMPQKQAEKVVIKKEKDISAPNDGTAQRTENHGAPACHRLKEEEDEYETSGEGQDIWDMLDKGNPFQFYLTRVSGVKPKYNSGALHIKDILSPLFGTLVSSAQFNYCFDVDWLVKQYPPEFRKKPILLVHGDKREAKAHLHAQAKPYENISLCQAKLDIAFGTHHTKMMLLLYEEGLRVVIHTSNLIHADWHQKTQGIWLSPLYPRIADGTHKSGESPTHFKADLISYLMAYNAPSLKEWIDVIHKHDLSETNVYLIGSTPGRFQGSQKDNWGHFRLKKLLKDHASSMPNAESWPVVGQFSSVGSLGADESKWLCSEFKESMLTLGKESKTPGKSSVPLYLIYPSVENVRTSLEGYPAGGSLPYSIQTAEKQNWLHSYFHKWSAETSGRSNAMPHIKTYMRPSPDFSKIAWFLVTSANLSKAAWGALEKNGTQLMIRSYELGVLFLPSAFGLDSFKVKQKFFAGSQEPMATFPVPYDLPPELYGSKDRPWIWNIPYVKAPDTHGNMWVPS
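Compounds were preincubated with Tdp1 (1 nM final) for 15 min at room temperature before substrate (15 nM final) started a 5 min reaction; beads (10 ug/ml final) were then added for 10 min before AlphaScreen detection.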
Sfp inh: Sfp phosphopantetheinyl transferase inhibition. Biochemical Sfp PPTase activity, qHTS. Potency, µM, actives largely listed as inhibitors. 310,000 compounds, 3.5% hits. AID 1490;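 note: the enzyme is Sfp with the accession as filed and its product quenches rhodamine fluorescence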
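Fluorescence-quenching assay: 15 nM Sfp-PPTase preincubated 15 min at room temperature with compound, then 5 uM rhodamine-CoA and 12.5 uM BHQ-2-labelled YbbR peptide added. Fluorescence (ex 525/em 598 nm) read at start and after 30 min; difference gives rate.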
JMJD2A Tudor: blocks the human JMJD2A Tudor domain | Potency, µM (top dose mostly 114 µM), usual class: inhibitors | AlphaScreen JMJD2A-Tudor / H3K4me3 peptide binding | AID 504339 | 390,000 compounds, 4.4% hits; note: nearly all actives have a fitted effect of over 50% in size
Numbers stand for hits; – = inactive; ? = inconclusive; · = no result shown; ! = not active in a repeat; [ ] = another dose, or the depositor's remark. Shown are actives, neighbours in structure and some others; about 12% of the full set was active somewhere. Calls come from the whole dose curve; as a rule, active = well fitted curve in the direction sought with a large enough effect; inconclusive = small, poorly fitted or top-dose-only effect, or another doubt; inactive = no such curve, though single readings can be large; an effect the other way counts as inactive or inconclusive.

SMILES	BAZ2B block	G9a block	HP1b binding inh	TDP1 inh	Sfp inh	JMJD2A Tudor
COc1ccc(/C(O)=C2/C(=O)C(=O)N(CCN(C)C)C2c2ccc(OC)c(OC)c2)c(C)c1 (centres undefined)	–	39.8µM	–	–	–	–
O=C(O)c1cccc(Cn2c(Cl)c(/C=N/NC(=O)c3cccc(O)c3)sc2=O)c1	–	–	–	–	–	–
O=c1cc(-c2ccccc2Cl)oc2c(Br)ccc(O)c12	–	56µM!	–	–	–	–
O=C(Nc1ccc(F)cc1F)c1cc(-c2ccco2)nc2ccccc12	–	45µM	–	·	32µM	–
COc1cc(/C=C/c2nc3cc(Cl)ccc3c(=O)n2-c2cccc(C(F)(F)F)c2)cc(OC)c1OC	–	–	–	–	·	–
CCCCn1nc(C(=O)Nc2cc(C(F)(F)F)ccc2N2CCOCC2)ccc1=O	–	–[12.7 µM]	–	–	·	–
N#Cc1c(NC(=O)c2cc(C3CC3)on2)sc2c1CCC2	–	40µM	–	–	?	–
O=C(COc1ccccc1F)Nc1nnc(-c2ccncc2)s1	–	71µM	–	–	–	20µM
O=C(O)/C=C/C(=O)Nc1ccc(OC(F)(F)Cl)cc1	–	45µM	–	–	–	–
Cc1ccc(OCc2cn3cccnc3n2)cc1	89.1µM	–	–	–	–	–
CCS(=O)(=O)Nc1cccc(C2=NN(S(=O)(=O)c3ccccc3)C(c3ccco3)C2)c1 (centres undefined)	–	?	–	·	?	?
COc1ccc(N2CCN(C(=O)Cc3coc4cc(C)ccc34)CC2)cc1	40µM	45µM	–	–	–	–
C(=N\Nc1nn[nH]n1)/c1ccccc1	?	35µM	–	–	45µM	89µM
COc1ccccc1-n1nnnc1SCC(=O)NCC1(N2CCCCC2)CCCCC1	·	·	–	·	·	–
N=C(N)SCCN	–	–	–	–	–	–
O=C(NC1CCCCC1)c1cc(-c2cccs2)on1	–	?	–	–	–	–
CCc1nnc(N/N=C/c2c(F)cccc2Cl)n1N	–	44.7µM	–	·	–	–
CC1(C)N=C(c2ccc(F)cc2)C(=O)N1CC(=O)Nc1ccccc1Cl	–	–	–	–	·	–
O=C1C2C3C=CC(CC3)C2C(=O)N1/N=C/c1ccc(O)c(O)c1 (centres undefined)	?	?	?	–	–	–
Cc1cc(OCC(O)CN2CCN(c3ccccn3)CC2)cc(C)c1Cl (centres undefined)	?	45µM	–	·	–	?
Cc1cc(SCC(=O)c2ccccc2)nc(C)n1	–	50µM	–	–	–	–
CC(C)Nc1cccc(S(=O)(=O)N2CCCN(S(=O)(=O)c3ccc4c(c3)OCCO4)CC2)c1	·	·	·	–	·	–
CCC(Sc1ncnc2sc(C)c(C)c12)C(=O)OC (centres undefined)	?	2µM	–	–	–	–
CC(=O)Nc1ccc2nc3c(=O)n(C)c(=O)n(C)c3nc2c1C	–	–	–	–	·	–
CC(=O)Nc1cc(C)ns1	·	·	–	·	·	–
SMILES	BAZ2B block	G9a block	HP1b binding inh	TDP1 inh	Sfp inh	JMJD2A Tudor
Cc1ccc(Nc2nc(CSc3nnc(-c4cccnc4)n3-c3ccccc3C)cs2)cc1	?	?	–	–	–	?
Cn1c(CN2CCCC2)c(C#N)c2ccccc21	–	?	–	–	–	–
O=C(NCc1ccccc1)c1ccc2c(=O)n(CC3CCCO3)c(=S)[nH]c2c1 (centres undefined)	–	–	–	–	–	89.1µM
COc1cc2nc(N3CCN(C(=O)[C@H]4CCCO4)CC3)nc(N)c2cc1OC	·	·	·	–	–	·
O=C(O)c1ccc(-n2cccc2/C=C2/NC(=O)N(c3cccc(Cl)c3)C2=O)cc1	16µM	8.9µM	?	1.6µM	?	20µM
O=S1(=O)N=C(Oc2ccccc2)c2ccccc21	–	–	–	–	–	89.1µM
O=C(Nc1nncs1)c1ccc2c(c1)OCO2	–	50.1µM	–	–	–	–
O=C(O)CSCc1cn2cc(Cl)ccc2n1	–	50µM	–	–	–	?

Screening results: PubChem BioAssay, National Center for Advancing Translational Sciences (NCATS)
